Measurements reported in PubChem BioAssay (NCI).
This is part of a sample that, as a whole, favours compounds with a hit. Of some 83,000 tested, about 20% had one in any assay.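 Treatment: one concentration, 48 hours, 96-well format. Scoring: percent growth, with anything below 10 considered active.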 The source made the active and inactive calls.

system: NCI-H460 lung; assay: NCI-60 one-dose screen, 48 h (100 = growth as untreated, 0 = no growth, -100 = all killed); conditions: 1 µM
Method: Growth inhibition of the NCI-H460 human Non-Small Cell Lung tumor cell line is measured as a screen for anti-cancer activity. Cells are grown in 96 well plates and exposed to the test compound for 48 hours. Compounds are tested at a single concentration, which is 10^-5 M for most compounds. The reported endpoint is percent growth (GI% or GIPRCNT), where numbers from 0 - 100% represent growth inhibition, and numbers from -100% - 0 represent cell death. For example, a value of 40 represents 60% growth inhibition. A value of 0 means no net growth occurred over the course of the experiment. A value of -40 indicates 40% of cells at the beginning of the experiment died by the end of the experiment. A value of -100 means all cells are dead at the end of the experiment.
NCI-60 Human Tumor Cell Lines Screen was performed using the standard one-dose NCI protocol, which is described in more detail at https://dtp.cancer.gov/discovery_development/nci-60/default.htm.
Compounds with GIPRCNT values below 10 were considered active. Activity score was based on GIPRCNT using the following formula: […]
Score is 0 for GIPRCNT values of 100 or above, 50 for GIPRCNT values of 0, and 100 for GIPRCNT values of -100.

Row | Structure (SMILES) | growth
1 | CC/C(=C(/c1ccc(O)cc1)c1ccc(OCCN(C)C(=O)CCOCCNC(=O)Cc2ccc3c(c2)CN([C@@H]2CCC(=O)NC2=O)C3=O)cc1)c1ccccc1 | 130% (inactive)

same assay, conditions: 10 µM

Row | Structure (SMILES) | growth
2 | CC/C(=C(/c1ccc(O)cc1)c1ccc(OCCN(C)C(=O)CCOCCNC(=O)Cc2ccc3c(c2)CN([C@@H]2CCC(=O)NC2=O)C3=O)cc1)c1ccccc1 | 103% (inactive)

same assay, conditions: 10 µM unless noted

Row | Structure (SMILES) | growth
3 | O=C(N/N=C/c1ccc(Cl)cc1)c1ccc(OCc2nc3ccc(Cl)cc3[nH]2)cc1 | -82.3% (active)
4 | Cn1cc(-c2cc(N)n3nc(-c4c[nH]c5ccc(F)cc45)cc3n2)c2cccnc21 | -50.6% (active)
5 | COc1ccc(NC(=O)NN2C(=O)c3ccccc3N(C)C2c2ccc(OC)cc2)cc1 (stereo not given) | 109% (inactive)
6 | Cn1cc(-c2cc3nc(-c4cn(C)c5ncccc45)cc(N)n3n2)c2cc(F)ccc21 | 37.6% (inactive)
7 | O=C1/C(=C/C=C/c2ccco2)SC(=S)N1CC(=S)C1C=CS(=O)(=O)C1 (stereo not given) | 29.2% (inactive)
8 | CCc1ccccc1-c1nc(CN[C@@H]2C[C@@H]3C[C@H]([C@H]2C)C3(C)C)c(C)o1 | -54.5% (active)
9 | CN(C)CCCc1ccc(Nc2cnn(C)c(=O)c2Cl)cc1 | 103% (inactive)
10 | O=C(COc1ccc(/C=C2/C(=O)Nc3ccc(Cl)cc32)cc1)Nc1ccc(Br)cc1 | -31.6% (active)
11 | CCOC(=O)/C(F)=C/C1CC1C(c1ccccc1)c1ccccc1 (stereo not given) | 38.7% (inactive)
12 | O=C1N/C(=N\c2nccs2)S/C1=C\c1ccc([N+](=O)[O-])cc1 | 8.33% (active)
13 | COc1cc2cc(C(=O)N3C[C@@H](CCl)c4c3cc(OC(=O)N(CCC(=O)N3CCN(C)CC3)C3CCCCC3)c3ccccc43)[nH]c2c(OC)c1OC | -73.1% (active)
14 | N#CC1=C(c2ccco2)Nc2c(c(-c3ccccc3)nn2-c2ccccc2)C12C(=O)Nc1ccc(Cl)cc12 (stereo not given) | 0.156% (active)
15 | COc1ccc2[nH]c(O)c(N=Nc3nc(-c4ccccc4)cs3)c2c1 | 12.3% (inactive)
16 | COc1ccc(C2=NN(C(=O)[C@H]3[C@@H](c4ccco4)c4sc(=O)[nH]c4S[C@@H]3C)C(c3ccc4ccccc4c3)C2)cc1 (stereo not given in full) | 23.8% (inactive)
17 | COc1c(B(O)O)cccc1-c1nc2ccc3cn[nH]c3c2c2c1CCCC2 | 56.8% (inactive)
18 | COc1ccc2c(c1)C(Sc1ccc(Br)cc1)c1c(nc(N)c(C#N)c1N)O2 (stereo not given) | 82.4% (inactive)
19 | COc1ccc(N=Nc2c(N)nn3c(-c4ccc(OC)c(OC)c4)ccnc23)cc1 | 85.2% (inactive)
20 | O=C1Nc2ccccc2/C1=C\c1ccc(OCC(=O)c2ccc(Br)cc2)cc1 | 58.5% (inactive)
21 | Cc1cc(=O)oc2cc(OCC(O)CNN3C(=O)c4cccc5c(N6CCN(C)CC6)ccc(c45)C3=O)ccc12 (stereo not given) | 99.4% (inactive)

Row | Structure (SMILES) | growth
22 | C/C(=N\Nc1ccc(S(N)(=O)=O)cc1)c1cnn(-c2cc(=O)[nH]c3ccc(Br)cc23)c1C | 77.9% (inactive)
23 | Cc1cccc(/C=C/c2ccc(NC(=S)NCCCCN(C)C)cc2)c1 | -85.5% (active)
24 | C/C(=N\Nc1ccc(C(=O)O)cc1)c1cnn(-c2cc(=O)[nH]c3ccc(C)cc23)c1C | 109% (inactive)
25 | CC(=O)C[n+]1cccc2c3ccccc3ccc21 | 82.4% (inactive)
26 | COc1cc(C2CC(c3ccc(C(F)(F)F)cc3)=Nc3c(N)nc(N)nc3N2)ccc1Oc1nc(Nc2ccc(F)cc2)nc(N(C)C)n1 (stereo not given) | 13% (inactive)
27 | COc1cc(/C=C/C(=O)c2cnn(-c3cc(=O)[nH]c4ccc(C)cc34)c2C)cc(OC)c1OC | 8.08% (active)
28 | COc1ccc(NC2=C(I)C(=O)C(C)=C(C)C2=O)cc1 | 97.9% (inactive)
29 | CC(C)(C)OC(=O)N1C/C(=C\c2ccc(F)cc2)C(=O)/C(=C/c2ccc(F)cc2)C1 | 1.19% (active)
30 | CC(Nc1ncnc2ccc(-c3ccc4oc(N)nc4c3)cc12)c1ccccc1 (stereo not given) | 3.34% (active)
31 | CC(=O)Nc1ccc(S(=O)(=O)Nc2ccc(-c3ccc4c(c3)NC(=O)/C4=C\c3ccc[nH]3)cc2)cc1 | 38.6% (inactive)
32 | Cc1ccc(C2CC(c3ccc(NC(=O)Nc4ccccc4)cc3)=NN2c2ccc(S(N)(=O)=O)cc2)cc1 (stereo not given) | -86.1% (active)
33 | COC(=O)CSC1=C(C)C(=O)C(OC)=C(OC)C1=O | 96.8% (inactive)
34 | Cc1cccc(-c2ccccc2Oc2ccc3nnc(Cl)n3n2)c1 | 109% (inactive)
35 | Cc1cccc(C)c1Nc1nnc(-c2c[nH]c3ccccc23)o1 | 99.7% (inactive)
36 | COc1ccc(-c2cc(C)nc3[nH]c(=O)sc23)cc1 | 52.4% (inactive)
37 | CC1=C(C(=O)Nc2ccccc2)C(c2cccc(Cl)c2Cl)n2c(nc3ccccc32)N1 (stereo not given) | 25.7% (inactive)
38 | CCN1CCN(Cc2ccc(C(=O)Nc3cccc(Nc4ccc5c(OC)cccc5n4)c3)cc2C(F)(F)F)CC1 | -69% (active)
39 | Cc1ccccc1NC(=O)c1cccc(NC(=O)CCl)c1 | 41.6% (inactive)
40 | C=CCSc1nnc(-c2c(C)nc3sccn23)o1 | 95.8% (inactive)
